# Screening results (PubChem BioAssay)
# Rows were chosen to be rich in hits. Some 6.9% of all compounds tested hit in one or more screens of this group.
# FXIIa inh mix: inhibitors of human coagulation factor XIIa, pooled mixtures. P00748. hit rate 0.2% among 62,000. inhibition, % at 5 µM. purified FXIIa, fluorogenic substrate;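 further: 0% = enzyme without compound and 100% = no enzyme blank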
# FXIa inh mix: inhibitors of human coagulation factor XIa, pooled mixtures; purified FXIa, fluorogenic substrate; inhibition, % at 5 µM; P03951; hit rate 0.19% among 62,000;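 further: each value is inhibition by a whole ten-compound pool holding the compound; 0% = enzyme with no mixture and 100% = wells lacking enzyme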
# M1 antag: M1 muscarinic receptor (rat) antagonism. P08482. CHO-M1 cells, Fluo-4 calcium, ACh EC80 antagonist mode; stronger effect = lower value. B-score at 10 µM. hit rate 3.4% among 64,000. AID 628;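 active means calcium fluorescence response, raw or row-and-column corrected B-score, differing from the plate sample mean either way at a set confidence level, mostly lower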
# HER2 expr 66K: inhibitors of human Her2 kinase expression. P04626. SKBR-3 HER2 protein level, AlphaScreen, 18-24 h; stronger effect = lower value. HER2 level % of control, % at 10 µM. hit rate 0.69% among 65,000;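 active means HER2 level under 5% of the carrier-only control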;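 further: 100% = DMSO carrier and 0% = 500 nM PU-H71 HSP90 inhibitor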
# M1 ag: M1 muscarinic receptor agonism | CHO-M1 cells, Fluo-4 calcium fluorescence, agonist mode; stronger effect = higher value | hit rate 3% among 64,000 | B-score at 10 µM | AID 626;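 active means fluorescence rise, raw or as B-score row- and column-corrected plate score, outside the 99.7% band of its plate's samples, either direction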
# JNK3 blocker: blocks human JNK3 kinase activity. inhibition, % at 8 µM. purified JNK3 kinase activity, HTS. hit rate 0.61% among 60,000. P53779; in the data active means inhibition above about 17%;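 further: 0% = DMSO and 100% = reference inhibitor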
# * marks the source's active call; other numbers are inactive results; . = not tested or not shown. Unless noted, no stated cut-off is given here; in the data, active means inhibition above about 20% (passing the limit was not always enough); inactive means the rest.
SMILES,FXIIa inh mix,FXIa inh mix,M1 antag,HER2 expr 66K,M1 ag,JNK3 blocker
O=C(CSc1nnc(Cn2c(=O)sc3ccccc32)n1-c1ccccc1)Nc1nccs1,-0.9,-8.6,-0.391,82.5,0.221,-0.2
CCOC(=O)Cn1nnnc1C(CC)N(Cc1cccs1)Cc1cc2ccc(OC)cc2[nH]c1=O (stereo not given),0.6,-4.6,-0.78,-9.3*,0.244,-0.3
Cn1c(NC(=O)c2cc(Br)ccc2Cl)cc(=O)n(C)c1=O,7.1,-0.3,0.288,106.1,-0.928,-1.9
CSc1ccccc1NC(=O)COc1ccc(S(=O)(=O)N2CCCC2)cc1,6.8,3.8,.,107.2,.,-0.7
Cc1nn2c(-c3ccco3)nnc2c2ccccc12,16.4,0.2,-1.75,-1.1*,-0.378,1.1
Cc1ccc2c(CSc3nc4ccccc4c(=O)n3CCCO)cc(=O)oc2c1,-17.2,4.2,-0.189,89.2,9.98*,-3.5
CCCCn1c(SCc2c(C)noc2C)nc2cc(S(N)(=O)=O)ccc21,1.4,5.4,-0.165,-20.6*,0.46,-15.3
O=C1CC(N2CCN(c3ccc(Cl)c(Cl)c3)CC2)C(=O)N1 (stereo not given),53.5*,6.1,-1.58,55.8,-1.05,8.0
COc1ccc(NC(=O)c2ccco2)cc1NC(=O)c1ccc(Br)o1,12.0,-8.3,-0.062,81.6,8.87*,5.7
CCC(C)Nc1nc2c(c(=O)n(C)c(=O)n2C)n1Cc1cccc(C)c1 (stereo not given),.,.,13.4*,103.6,0.61,1.3
CC(C)CC(C(=O)Nc1ccc2c(c1)OCCO2)N1C(=O)c2ccccc2C1=O (stereo not given),2.4,4.1,0.0713,100.4,0.603,0.2
COc1cccc(NC(=O)c2cccnc2)c1,-16.1,9.1,-0.359,103.2,0.0445,-3.3
CC1N=C2c3ccccc3N=C(SCc3cc(=O)n4ccccc4n3)N2C1=O (stereo not given),-18.0,7.1,-2.85,72.1,0.0595,-0.6
CC1=CC(=C2C(=O)c3ccccc3C2=O)C=C(C)N1C,-14.4,-3.9,0.169,107.9,0.535,20.8*
COc1cc(Cl)c(C)cc1NC(=O)COC(=O)c1cnc(C)cn1,-15.0,-1.1,-0.0181,77.2,0.965,7.0
CC(C)Oc1ccc(/C(O)=C2/C(=O)C(=O)N(CCCN3CCOCC3)C2c2ccncc2)cc1 (stereo not given),8.7,12.7,-0.469,87.6,1.25,1.3
COc1ccc(C(=O)Nc2ccc(S(=O)(=O)Nc3nccnc3OC)cc2)cc1OC,2.1,-0.2,-18.7*,76.9,25*,-8.0
COc1ccc(N(CC(=O)NCc2cccs2)S(=O)(=O)c2c(C)n[nH]c2C)cc1,-16.9,0.3,-0.0709,86.0,-0.473,1.2
COc1cc(C)nc(N2CCCC(C(=O)NC3CCC(C)CC3)C2)n1 (stereo not given),18.8,10.0,-15.8*,122.2,1.12,1.0
CSC1=Nc2sc3c(c2C2=NCCN12)CCCC3,7.7,2.6,-11.2*,109.1,0.126,-5.0
Cc1nn(-c2cccc(Cl)c2)c2c1C(c1ccncc1)C(C#N)=C(N)O2 (stereo not given),-5.6,5.6,0.492,78.0,0.183,1.5
CC1CCCN(Cc2nc3c(c(=O)n(C)c(=O)n3C)n2CCc2ccccc2)C1 (stereo not given),.,.,0.495,102.0,2.26*,-3.7
COC(=O)c1ccccc1NC(=O)C1CCN(C(=O)c2cc(OC)c(OC)c(OC)c2)CC1,5.8,3.7,-1.34,111.3,0.144,.
CC(C)Cc1nnc(NC(=O)c2ccncc2)s1,1.4,2.7,-0.471,120.6,0.582,1.8
O=C(Nc1nnc(-c2ccccc2)o1)c1nc2ccccc2s1,6.0,5.1,0.0779,97.5,1.47,3.8
SMILES,FXIIa inh mix,FXIa inh mix,M1 antag,HER2 expr 66K,M1 ag,JNK3 blocker
COc1ccc2[nH]c(=O)c(CN(Cc3cccs3)Cc3nnnn3C(C)(C)C)cc2c1,6.0,21.8*,-0.591,98.3,-0.341,0.7
CC1(C)CC(=O)c2c(nc3ccccc3c2N)C1,3.3,-0.6,-0.226,97.2,-0.227,4.2
Cc1ccccc1NC(=O)c1nc[nH]c1C(=O)NCc1ccccc1,11.9,-13.3,-0.289,65.5,-0.422,20.6*
Oc1cccc2ccc(Nc3ccccn3)nc12,5.3,-9.8,-0.0459,-20.4*,0.278,-3.9
COc1ccc(O)c(-c2[nH]ncc2C(=O)c2ccccc2C)c1,0.3,3.2,0.716,81.0,0.673,.
CNC(=O)c1[nH]cnc1C(=O)Nc1cccc(OC)c1,4.1,1.1,0.167,94.8,-0.328,17.9*
COc1cccc2c(=O)c(C/C=C(/C)Cl)c(C)[nH]c12,6.5,-17.9,0.581,85.5,0.069,18.4*
CCOc1cc2[nH]c(=O)n(CC3CCC(C(=O)NC(C)CC)CC3)c(=O)c2cc1OCC (stereo not given),15.5,-0.5,1.08*,101.2,0.46,5.0
CC(NC(=O)C1CCCCC1)C(c1cccs1)N1CCN(C)CC1 (stereo not given),0.0,-0.5,-0.823,76.8,-0.235,2.3
O=S(=O)(/C=C/c1ccccc1)Nc1ccc2c(c1)OCO2,.,.,-0.715,99.3,-1.1,-3.0
O=C(CCNC(=O)c1ccc(Br)o1)NCc1ccccc1Cl,-18.1,3.8,-0.841,113.9,0.127,5.1
C1=C(c2ccc(-c3ccccc3)cc2)Nc2ncnn2C1c1ccco1 (stereo not given),13.3,-13.0,-1.59,17.9,43.6*,1.4
CCN(CC)c1ccc2cc(C(=O)Nc3cccnc3N3CCOCC3)c(=O)oc2c1,2.6,3.1,-0.387,97.5,7.72*,.
O=C1CC(N2CCC(O)(c3ccc(Cl)cc3)CC2)C(=O)N1 (stereo not given),1.5,7.0,0.487,95.0,1.25,-6.5
CCOC(=O)Cc1csc(NC(=O)c2ccc(Br)s2)n1,1.5,4.2,-0.988,87.5,2.1,-1.4
CCN(CC)S(=O)(=O)c1ccc(C(=O)Oc2ccc3c(c2)OCO3)cc1,-1.8,5.6,0.313,86.8,0.653,-2.1
O=c1c2c3nc4ccccc4nc3n(CC3CCCO3)c2ncn1CCc1ccccc1 (stereo not given),5.1,18.0,-0.678,105.2,1.27,-0.7
Cc1nnc(SCCn2c(N3CC(C)CC(C)C3)nc3c2c(=O)[nH]c(=O)n3C)s1 (stereo not given),2.7,-12.6,-0.732,93.1,-1.68,-2.2
Cc1ccc(N(CC(O)COCc2ccco2)S(=O)(=O)c2ccc(C)cc2)cc1 (stereo not given),-0.5,0.8,0.313,117.0,-0.073,5.8
Cc1nnc(SCC(=O)Nc2ccc(Br)cn2)[nH]c1=O,41.5,6.3,0.999*,82.1,0.198,-1.3
O=c1c2c3nc4ccccc4nc3n(CCN3CCOCC3)c2ncn1CCN1CCOCC1,2.0,4.8,-0.00852,109.5,2.72*,0.2
COc1ccc(C2C=C(c3ccc(C)cc3)Nc3ncnn32)cc1 (stereo not given),.,.,-0.444,70.9,33.1*,1.9
COC(=O)C1C(=O)CC(C)(O)C(C(=O)OC)C1/C=C/c1ccccc1 (stereo not given),3.1,10.9,-0.203,86.0,0.463,-1.7
CC(c1ccccc1)N1CNc2c(c(=O)n(C)c(=O)n2C)C1 (stereo not given),3.3,6.3,-0.807,94.1,-1.1,0.7
COCCN1Cc2cccc(C(=O)NCc3ccc4c(c3)OCO4)c2C1=O,2.2,2.6,.,87.8,.,22.7*
